Among the data in PubChem BioAssay (Tox21) are Potency values, retold here.

Results filed as inconclusive are left out. The source made the active and inactive calls. Unless noted, calls come from the whole dose curve.

A short description of experiment [1]: Nuclear factor erythroid 2-related factor 2/antioxidant responsive element (Nrf2/ARE) small molecule agonists: qHTS cell viability counter screen in human keratinocytes (AID 1919968; active = well fitted cell-killing curve with a large enough effect in the repeat runs; note: nearly all actives have a fitted effect of over 55% in size). Put shortly:
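HaCaT ARE reporter line, 1,500 cells/well; 5 h settle, 37 C/5% CO2; cpd in DMSO pinned; 23 h exposure; CellTiter-Fluor, 1 h; fluorescence.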
A general note: In qHTS, concentration-response curves come from the screen itself.

The nature of experiment [2]: Nuclear factor erythroid 2-related factor 2/antioxidant responsive element (Nrf2/ARE) small molecule agonists: luciferase reporter gene qHTS assay in human keratinocytes (AID 1919969). Note: nearly all actives have a fitted effect of over 35% in size. In general terms: Reporter assays use an easily measured gene product as a stand-in for the process of interest.
The target of experiment [3] is Gonadotropin-releasing hormone receptor (Homo sapiens) (UniProt P30968). In words: Human gonadotropin-releasing hormone receptor (GnRHR) small molecule agonists, calcium flux assay in GnRHR-HEK293 cells (AID 1920063). Note: nearly all actives have a fitted effect of over 35% in size. Put shortly:
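GnRHR-HEK293, 1500 cells/well, 18 h 37 C/5% CO2; Ca dye 1 h 37 C; cpd pinned (DMSO), agonist mode; kinetic FL 480/540, 3 min, 1 s reads; 15 conc, n=3.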
On the technique in general: A change in cytosolic calcium serves as a functional read-out for many receptors and channels.

Experiment [4] in a line: G protein-coupled receptor (GPCR) small molecule agonists, calcium flux assay: HEK293 wild type cell line counter screen (AID 1920065). The essentials:
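Kinetic fluorescence at Ex/Em 480/540, recorded every second over 3 min, served as the read-out after compound addition. Each compound was tested at 15 concentrations in triplicate on cells pre-loaded with calcium dye for 1 h.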

Experiment [5] is described as follows: p53 small molecule agonists, cell-based qHTS assay with human liver microsomes (AID 1963577).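 Note: p53 response element beta-lactamase reporter cells with liver microsomes plus NADPH.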 Put shortly:
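With metabolic activation: human liver microsomes (0.5 mg/mL final) plus NADPH (0.5 mg/mL final) added alongside compounds to p53RE-bla cells; 16 h 37 C exposure; beta-lactamase read by LiveBLAzer fluorescence.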

The nature of experiment [6]: p53 small molecule agonists, cell-based qHTS assay with rat liver microsomes (AID 1963578). The essentials:
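Metabolic activation by rat liver microsomes and NADPH, each 0.5 mg/mL final, added right after compounds to p53RE-bla reporter cells (4,000/well, plated 5 h earlier). 16 h at 37 C, then LiveBLAzer substrate for 2 h at room temperature in the dark; fluorescence read-out.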

Experiment [7] is described as follows: p53 small molecule agonists, cell-based qHTS assay with human liver microsomes: qHTS cell viability counter screen (AID 1963579). Note: nearly all actives have a fitted effect of over 45% in size. Put shortly:
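Metabolic activation used human liver microsomes and NADPH, both 0.5 mg/mL final, over 16 hours at 37 C on p53RE-bla cells (4,000/well). Cytotoxicity measured by CellTiter-Glo luminescence, 30 min at room temperature.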

Experiment [8] can be described thus: p53 small molecule agonists, cell-based qHTS assay with rat liver microsomes: qHTS cell viability counter screen (AID 1963580). Note: nearly all actives have a fitted effect of over 45% in size. Put shortly:
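p53RE-bla HCT-116 cells (4,000/well) rested 5 h at 37 C, then given Tox21 compounds in DMSO with rat liver microsomes (0.5 mg/mL final) plus NADPH (0.5 mg/mL final) for 16 h at 37 C. Viability read by CellTiter-Glo luminescence after 30 min at room temperature.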

Experiment [9] concerns the target 5-hydroxytryptamine receptor 2A (Homo sapiens) (UniProt P28223). The experiment can be described thus: 5-hydroxytryptamine receptor 2A (HTR2A) small molecule antagonists, cell-based qHTS assay (AID 1963586). Note: nearly all actives have a fitted effect of over 45% in size. The essentials: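 Antagonist-mode intracellular calcium assay: DOI (4 nM) added after 5 min compound pre-incubation at room temperature to dye-loaded HTR2A-CHO cells. Fluorescence followed for 3 min, sampled every second.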

Experiment [10] shares this target. The experiment can be described thus: 5-hydroxytryptamine receptor 2A (HTR2A) small molecule agonists, cell-based qHTS assay (AID 1963587). Note: nearly all actives have a fitted effect of over 30% in size. The essentials: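 HTR2A-CHO cells, plated 18 h at 37 C/5% CO2, dye-loaded 1 h at 37 C; compounds in DMSO added by pin tool (agonist mode). Intracellular calcium flux read as kinetic fluorescence on FDSS over 2 min at 1 s intervals.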

The target of experiment [11] is Muscarinic acetylcholine receptor M1 (Homo sapiens) (UniProt P11229). In words: Cholinergic receptor muscarinic 1 (CHRM1) small molecule antagonists, cell-based qHTS assay (AID 1963588). Note: nearly all actives have a fitted effect of over 40% in size. Note: potency is the fitted concentration of half-maximal effect. The essentials: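 CHRM1-CHO calcium-flux assay, antagonist mode. Cells were seeded 18 h, dye-loaded 1 h at 37 C and given compound for 5 min at RT, then acetylcholine was added at 50nM. FDSS fluorescence was read 3 min; 15 concentrations, three runs.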
Muscarinic acetylcholine receptor M1 (Homo sapiens), sequence (P11229 whole entry, looked up): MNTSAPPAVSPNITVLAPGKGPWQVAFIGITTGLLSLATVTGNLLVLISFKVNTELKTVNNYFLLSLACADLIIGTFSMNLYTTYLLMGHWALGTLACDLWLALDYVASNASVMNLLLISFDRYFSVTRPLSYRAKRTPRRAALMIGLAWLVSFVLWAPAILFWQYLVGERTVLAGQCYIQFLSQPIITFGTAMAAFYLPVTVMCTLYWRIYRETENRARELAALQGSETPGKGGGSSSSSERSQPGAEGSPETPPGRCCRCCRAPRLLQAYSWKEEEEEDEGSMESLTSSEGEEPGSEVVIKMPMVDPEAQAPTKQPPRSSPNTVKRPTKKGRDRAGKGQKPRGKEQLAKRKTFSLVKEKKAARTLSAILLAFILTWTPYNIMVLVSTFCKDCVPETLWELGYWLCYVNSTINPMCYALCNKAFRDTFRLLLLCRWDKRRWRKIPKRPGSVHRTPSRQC

Experiment [12] has the same target. The experiment can be described thus: Cholinergic receptor muscarinic 1 (CHRM1) small molecule agonists, cell-based qHTS assay (AID 1963589). Note: nearly all actives have a fitted effect of over 35% in size. The essentials: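 Human M1 in stable CHO line; 18 h plating, 1 h dye load 37 C; cpd added (agonist mode); Ca2+ fluorescence kinetic read, 1 s intervals; 15 conc, 3 runs.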
The nature of experiment [13]: cAMP Responsive Elements (CRE) small molecule agonists, cell-based qHTS assay (AID 1963590). The essentials:
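HEK 293T CRE-bla, 2,000 cells/well, 18 h preincubation 37 C/5% CO2; cpds (DMSO) pinned, 3 h; LiveBLAzer B/G FRET substrate, 2 h RT.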

Experiment [14] in a line: cAMP Responsive Elements (CRE) small molecule antagonists, cell-based qHTS assay (AID 1963591; active = well fitted inhibition curve with a large enough effect in the signal ratio in the repeat runs, not every such curve was filed as active; the % refers to the signal ratio). The essentials:
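Beta-lactamase reporter read by FRET substrate (LiveBLAzer B/G) after 2 h at room temperature. CRE-bla HEK293T cells had received compound plus 0.25 uM (final) NKH477 for 3 h at 37 °C.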

Experiment [15] addresses Beta-2 adrenergic receptor (Homo sapiens) (UniProt P07550). In words: Adrenergic beta2 receptor (ADRB2) small molecule antagonists, cell-based qHTS assay (AID 1963592). Note: series mostly up to about 92 µM; nearly all actives have a fitted effect of over 50% in size. The essentials:
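Cells (CHO, stable ADRB2 overexpression) incubated 18-20hr at 37C; compounds added from DMSO; agonist mix (1nM isoproterenol, 100uM IBMX, 25uM Ro-20-1724) added; 0.5hr RT; d2-cAMP and anti-cAMP-cryptate added; 1hr RT; 665/615 nm read.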

For experiment [16] the target is unchanged. In words: Adrenergic beta2 receptor (ADRB2) small molecule agonists, cell-based qHTS assay (AID 1963593).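 Note: CHO cells stably overexpressing human ADRB2.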 The essentials: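 CHO cells stably over-expressing ADRB2 were plated overnight at 37C, then dosed with compounds plus a stimulation mix containing 100uM IBMX and 25uM Ro-20-1724 for 0.5hr at room temperature. cAMP was measured by HTRF competition, 1hr.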

Experiment [17] concerns the target D(2) dopamine receptor (Homo sapiens) (UniProt P14416). The experiment can be described thus: Dopamine D2 receptor (DRD2) small molecule agonists, cell-based qHTS assay (AID 1963594). Note: nearly all actives have a fitted effect of over 35% in size. Put shortly: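 HEK293 cells stably expressing DRD2 were cultured 24 h at 37 C, then given Ro20-1724 (0.1 mM final) and compounds for 10 min at room temperature. NKH477 (200nM) was then added for 30 min. cAMP was read by HTRF.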

Experiment [18] has the same target. In words: Dopamine D2 receptor (DRD2) small molecule antagonists, cell-based qHTS assay (AID 1963595; active = well fitted inhibition curve with a large enough effect in the signal ratio in the repeat runs, with a control signal flat; the % refers to the signal ratio). Put shortly:
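In this cell-based antagonist screen, compounds act for 10 min at room temperature before a 30 min challenge with 12 nM quinpirole and 200 nM NKH477. cAMP is quantified by HTRF competition in DRD2-HEK293 cells containing 0.1 mM Ro20-1724.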

Experiment [19] in a line: p53 small molecule agonists, cell-based qHTS assay: qHTS cell viability counter screen (AID 1963581). Note: nearly all actives have a fitted effect of over 45% in size. The essentials:
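HCT-116 p53RE-bla cells, 4,000/well, plated 5 h before compound pin transfer; 16 h at 37 C; bla substrate 2 h RT; then CellTiter-Glo, 30 min RT, luminescence.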

Experiment [20] in a line: p53 small molecule agonists, cell-based qHTS assay (AID 1963582; active = well fitted activation curve with a large enough effect in the signal ratio in the repeat runs, not every such curve was filed as active; the % refers to the signal ratio). The essentials:
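Reporter line: p53RE-bla. Pre-incubation 5 h, 37 C, 5% CO2; compound (DMSO, pin tool) 16 h, 37 C; B/G FRET substrate 2 h RT; fluorescence intensity read.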

5-hydroxytryptamine receptor 2A (Homo sapiens), sequence (P28223 whole entry, looked up): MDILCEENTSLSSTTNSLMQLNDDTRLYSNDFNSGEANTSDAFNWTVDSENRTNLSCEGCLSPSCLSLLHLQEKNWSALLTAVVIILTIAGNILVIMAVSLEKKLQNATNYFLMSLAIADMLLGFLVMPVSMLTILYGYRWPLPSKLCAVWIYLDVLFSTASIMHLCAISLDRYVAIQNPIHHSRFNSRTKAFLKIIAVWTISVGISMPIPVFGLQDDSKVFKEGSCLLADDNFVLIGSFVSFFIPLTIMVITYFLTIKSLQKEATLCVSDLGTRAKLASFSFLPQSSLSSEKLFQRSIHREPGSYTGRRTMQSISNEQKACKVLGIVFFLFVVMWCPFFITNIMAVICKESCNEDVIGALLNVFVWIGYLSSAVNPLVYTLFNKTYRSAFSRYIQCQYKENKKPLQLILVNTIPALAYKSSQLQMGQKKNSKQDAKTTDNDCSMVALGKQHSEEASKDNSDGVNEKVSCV
Beta-2 adrenergic receptor (Homo sapiens), sequence (P07550 whole entry, looked up): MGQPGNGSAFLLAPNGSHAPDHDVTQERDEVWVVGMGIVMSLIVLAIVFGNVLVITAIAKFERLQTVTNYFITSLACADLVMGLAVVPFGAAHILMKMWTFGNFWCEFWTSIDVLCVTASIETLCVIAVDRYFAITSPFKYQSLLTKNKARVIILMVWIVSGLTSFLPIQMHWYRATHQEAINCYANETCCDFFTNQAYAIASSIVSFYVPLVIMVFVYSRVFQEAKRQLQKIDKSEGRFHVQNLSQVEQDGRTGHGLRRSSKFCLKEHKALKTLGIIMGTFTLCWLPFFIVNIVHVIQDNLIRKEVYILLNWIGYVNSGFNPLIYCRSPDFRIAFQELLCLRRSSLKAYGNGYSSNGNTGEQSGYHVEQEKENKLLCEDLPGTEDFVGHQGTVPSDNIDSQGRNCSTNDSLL
D(2) dopamine receptor (Homo sapiens), sequence (P14416 whole entry, looked up): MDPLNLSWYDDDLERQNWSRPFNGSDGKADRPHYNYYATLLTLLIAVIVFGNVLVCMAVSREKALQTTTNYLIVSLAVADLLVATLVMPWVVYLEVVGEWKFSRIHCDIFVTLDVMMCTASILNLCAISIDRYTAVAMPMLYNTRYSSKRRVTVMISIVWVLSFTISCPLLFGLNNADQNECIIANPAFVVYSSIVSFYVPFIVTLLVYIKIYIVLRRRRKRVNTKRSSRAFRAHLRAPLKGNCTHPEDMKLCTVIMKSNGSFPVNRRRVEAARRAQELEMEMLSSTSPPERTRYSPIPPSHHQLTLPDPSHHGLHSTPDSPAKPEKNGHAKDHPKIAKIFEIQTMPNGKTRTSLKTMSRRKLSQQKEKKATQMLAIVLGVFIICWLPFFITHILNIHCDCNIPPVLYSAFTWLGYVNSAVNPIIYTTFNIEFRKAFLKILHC
Gonadotropin-releasing hormone receptor (Homo sapiens), sequence (P30968 whole entry, looked up): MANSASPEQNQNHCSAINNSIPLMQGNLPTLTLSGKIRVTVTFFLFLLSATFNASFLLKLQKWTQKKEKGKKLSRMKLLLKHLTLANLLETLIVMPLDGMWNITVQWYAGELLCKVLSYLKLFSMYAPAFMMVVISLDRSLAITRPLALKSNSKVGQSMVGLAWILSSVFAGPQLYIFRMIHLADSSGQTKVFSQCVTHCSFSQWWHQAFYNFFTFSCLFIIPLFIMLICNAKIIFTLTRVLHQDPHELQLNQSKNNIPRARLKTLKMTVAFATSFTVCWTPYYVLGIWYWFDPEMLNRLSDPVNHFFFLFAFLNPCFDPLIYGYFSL

As to `Cc1ccc2ccccc2c1[N+](=O)[O-]`, the Potency entry in experiment [1], in experiment [2], in [3], in experiment [4], in experiment [5] and in experiment [6] was “inactive” in each case. The Potency result in [7], in experiment [8], in experiment [9], in experiment [10], in experiment [11] and in experiment [12] was “inactive” throughout. Moreover, the Potency result in experiment [13], in experiment [14], in experiment [15], in experiment [16], in experiment [17] and in [18] was “inactive” each time.

Consider `C=C(C)C(=O)OCCC(C)OC(=O)C(=C)C` (stereo not drawn), for which the Potency result in experiment [1], in [2], in experiment [4], in [5], in [6] and in [7] was “inactive” throughout. Also, the Potency entry in experiment [8], in experiment [19], in experiment [20], in [9], in experiment [10] and in experiment [11] was “inactive” throughout. In addition, the Potency entry in experiment [12], in [13], in experiment [14], in experiment [15], in experiment [16] and in experiment [17] was “inactive” throughout.

On to `CC(C)(C)C(=O)C1C(=O)c2ccccc2C1=O`, for which the Potency result in experiment [1], in experiment [2], in experiment [4], in experiment [5], in experiment [6] and in experiment [7] was “inactive” in each case. The Potency entry in experiment [8], in [19], in experiment [20], in experiment [9], in experiment [10] and in [11] was “inactive” in each case. Besides, the Potency entry in experiment [12], in [13], in [14], in experiment [15], in [17] and in [18] was “inactive” each time.

In the case of `OCC1CCC(CO)CC1` (stereo not drawn), the Potency result in experiment [1], in [2], in experiment [4], in experiment [5], in [6] and in experiment [7] was “inactive” throughout. For the same compound, the Potency entry in experiment [8], in experiment [19], in experiment [20], in experiment [9], in experiment [10] and in [11] was “inactive” in each case. For the same compound, the Potency entry in experiment [14], in experiment [15], in experiment [16], in experiment [17] and in experiment [18] was “inactive” in each case.

Turning to `CCCC(=O)Nc1ccc(O)c(C(C)=O)c1`, the Potency result in experiment [1], in experiment [2], in experiment [4], in [5], in [6] and in experiment [7] was “inactive” each time. Also, the Potency result in [8], in [19], in [20], in experiment [9], in experiment [10] and in experiment [11] was “inactive” throughout. Also, the Potency entry in experiment [12], in experiment [13], in experiment [14], in experiment [15], in [17] and in [18] was “inactive” throughout.

Consider `CN1N=C(C(N)=O)CCC1=O`, for which the Potency result in experiment [1], in [2], in [4], in [5], in experiment [6] and in experiment [7] was “inactive” throughout. The Potency result in [8], in experiment [19], in [20], in experiment [9], in [10] and in experiment [11] was “inactive” throughout. Also, the Potency result in experiment [12], in experiment [13], in [14], in [15], in experiment [16] and in experiment [18] was “inactive” in each case.

In the case of `C=CCOc1cc(Cl)ccc1C(=O)NCCN(CC)CC`, the Potency entry in experiment [1], in experiment [2], in experiment [4], in experiment [5], in experiment [6] and in experiment [7] was “inactive” throughout. Besides, the Potency entry in experiment [8], in experiment [19], in [20], in [9], in experiment [10] and in experiment [12] was “inactive” throughout. In addition, the Potency result in [13], in experiment [14] and in [17] was “inactive” in each case. Also, the Potency in experiment [11] is 4.6 µM (active).
